From PubChem BioAssay (NCATS)
Inconclusive results are not listed. A call without a number means that no potency is given here. Values without a mark were called inactive. Activity calls are given as the source filed them. The call rests on the fitted dose curve; in most records, active means well fitted curve in the direction sought with a large enough effect; inconclusive means small, poorly fitted or top-dose-only effect, or another doubt; inactive means no such curve, though single readings can be large; an effect the other way counts as inactive or inconclusive.

Columns and labels:
[1] = qHTS for Inhibitors of Plasmodium falciparum (CP250) proliferation (AID 504320)
How it was run: (§1)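 Parasite growth measured as SYBR Green DNA fluorescence (ex 485, em 535 nm) after overnight lysis following 72 h culture at 37 °C, 0.3% parasitemia, 2.5% hematocrit. Values normalized against DMSO and 0.29 uM artemisinin controls, with plate-stack correction.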

[2] = qHTS for Inhibitors of Plasmodium falciparum (GB4) proliferation (AID 504315); further: nearly all actives have a fitted effect of over 50% in size
How it was run: as §1

[3] = qHTS for Inhibitors of Plasmodium falciparum (HB3) proliferation (AID 504318); further: nearly all actives have a fitted effect of over 60% in size
How it was run: as §1

[4] = qHTS for Inhibitors of Plasmodium falciparum (7G8) proliferation (AID 504316); further: nearly all actives have a fitted effect of over 65% in size
How it was run: as §1
Potency means the concentration at half of the fitted maximal effect.

| SMILES | Potency [1] | Potency [2] | Potency [3] | Potency [4] |
| --- | --- | --- | --- | --- |
| CCCCCCC#C[C@@H]1C=C[C@H](OC(C)=O)[C@@H](COC(C)=O)O1 | inactive |  |  |  |
| CC(CCN1CCCCc2nc(C)c(C)cc21)=NO[C@@H](C)c1cn([C@H](CO)Cc2ccccc2)nn1 | inactive | inactive |  |  |
| COc1ccc(CN2C=C3C(=O)C(C)(OC(=O)CCc4ccccc4)C(=O)C=C3C=C2c2ccc(C#N)cc2)cc1 (configuration not stated) | inactive | inactive |  |  |
| COC(=O)C1=C(C(=O)OC)[C@@H]2N(C)c3ccc(OC)cc3[C@@]23C[C@@H](C(=O)OC)N(S(=O)(=O)c2c(C)noc2C)C3=N1 | inactive | inactive | inactive |  |
| COc1ccc([C@]23Cc4cc(C#N)ccc4[C@H](O2)c2c(cc(-c4ccccc4)oc2=O)O3)cc1 | inactive |  |  | 1350 nM (active) |
| COC(=O)C1=C(C)N(CCc2cc(OC)c(OC)c(OC)c2)C(=O)N[C@H]1c1ccccc1 | inactive | inactive |  | inactive |
| COC(=O)N1C2=C(c3ccccc3[C@@H]1CC(=O)Nc1ccc3ccc4cccc5ccc1c3c45)[C@@H]1C(=O)N(c3ccccc3)C(=O)[C@@H]1[C@H](C)C2 | 1510 nM (active) | 1510 nM (active) | 2130 nM (active) | 1510 nM (active) |
| CCOC(=O)OC[C@H]1O[C@H](C#Cc2ccccc2)C=C[C@H]1OC(=O)OCC | inactive |  |  | 1510 nM (active) |
| C[C@@H]1CC[C@H]2C(=O)N(Cc3cccc([N+](=O)[O-])c3)C[C@H](O)CN2[C@@H]1c1ccc(Br)cc1 | inactive | inactive |  | inactive |
